“And” between values parts separate entries of the source, which are not always exact repeats. Identical values can stand only once. Compounds without any hit were thinned out: in the full panel of roughly 79,000, 15% have a hit. The source holds several records for some structures; these can differ, active in one and inactive in another. The source made the active and inactive calls. Cut-off read from the data, not from the text of the source: active = growth inhibition above about 70%; inactive = the rest. Where a SMILES comes first, the peptide text is derived from it. [ ]: non-standard residue; d: D form. ξ: configuration not given here. ξI = CCC(C)C(N)C(=O)O
What was measured:
[1] = NCI Yeast Anticancer Drug Screen. Data for the rad50 strain (AID 155);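 note: 0% = growth of vehicle-only cultures of the same strain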; settings: S. cerevisiae rad50 strain growth inhibition, stronger effect = higher value
In short: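 Vehicle-treated cultures provide the reference for the growth inhibition reported for compound-exposed, repair-deficient yeast.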

[2] = NCI Yeast Anticancer Drug Screen. Data for the mec2-1 strain (AID 157); settings: S. cerevisiae mec2-1 strain, stronger effect = higher value
In short: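 Test agents were screened against the mec2-1 yeast strain, with defined DNA repair or cell cycle alteration. Growth was scored as inhibition against vehicle-only controls.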

[3] = NCI Yeast Anticancer Drug Screen. Data for the sgs1 mgt1 strain (AID 161);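 note: 0% = growth of cultures given vehicle only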; settings: S. cerevisiae sgs1 mgt1 strain, stronger effect = higher value
In short: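 Inhibition of yeast growth, normalised to vehicle-treated controls, is reported for a strain bearing genetic alterations in DNA damage repair.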

[4] = NCI Yeast Anticancer Drug Screen. Data for the cln2 rad14 strain (AID 165);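 note: 0% = growth equal to vehicle treated cultures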; settings: S. cerevisiae cln2 rad14 strain, stronger effect = higher value
In short: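 Growth of compound-exposed yeast (cln2 rad14 genotype) measured and expressed as inhibition relative to vehicle.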

[5] = NCI Yeast Anticancer Drug Screen. Data for the bub3 strain (AID 167); settings: S. cerevisiae bub3 mutant strain, stronger effect = higher value
In short: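 Mutant yeast screening strain plus compound; vehicle-treated cultures serve as the 0% inhibition reference.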

[6] = NCI Yeast Anticancer Drug Screen. Data for the mlh1 rad18 strain (AID 175); settings: S. cerevisiae mlh1 rad18 strain growth inhibition, stronger effect = higher value
In short: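 In this whole-cell yeast screen, a strain with altered DNA damage repair is challenged with compound, and its growth is measured against matched vehicle-treated controls.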

[7] = at 5.0 µM (retest, dose inferred, filed as 0.5)
[8] = at 50.0 µM (retest, dose inferred, filed as 5.0)

Measured: growth inhibition

O=C1c2cc3c(cc2CC12Cc1ccccc1C2)CCC3
inactive: [1]; [7] 23% | [1]; [8] 21% | [1]; at 50.0 µM 20% | [2]; [7] 15% | [2]; [8] 15% | [2]; at 50.0 µM 2.25% | [3]; [7] 22% | [3]; [8] 54% | [3]; at 50.0 µM 46.9% | [4]; [7] 10% | [4]; [8] 16% | [4]; at 50.0 µM 16.8% | [5]; [7] 24% | [5]; [8] 51% | [5]; at 50.0 µM 50% | [6]; [7] 19% | [6]; [8] 23% | [6]; at 50.0 µM 17.4%

N#CCCC(CCC#N)(CCC#N)C(=O)c1ccccc1
inactive: [1]; [7] 10% | [1]; [8] 4% | [1]; at 50.0 µM 11.6% and 20.9% | [2]; [7] -15% | [2]; [8] -6% | [2]; at 50.0 µM 15.8% and -3.15% | [4]; [7] 4% | [4]; [8] 14% | [4]; at 50.0 µM 26.1% and 18.9% | [5]; [7] 10% | [5]; [8] 23% | [5]; at 50.0 µM 18.1% and 7.55% | [6]; [7] 20% | [6]; [8] 12% | [6]; at 50.0 µM 20.2% and 26.8%

O=[N+]([O-])c1c(Br)cc(Br)c2c1Nc1c(ccc(Cl)c1Cl)S2
active: [1]; [8] 94% | [1]; at 50.0 µM 96.5% | [2]; [8] 95% | [2]; at 50.0 µM 96.7% | [3]; [8] 95% | [3]; at 50.0 µM 96.4% | [4]; [8] 93% | [4]; at 50.0 µM 94.2% | [5]; [8] 95% | [5]; at 50.0 µM 94.8% | [6]; [8] 95% | [6]; at 50.0 µM 95.3%
inactive: [1]; [7] 14% | [2]; [7] 26% | [3]; [7] 13% | [4]; [7] 20% | [5]; [7] 28% | [6]; [7] 39%

Cc1cc2c(c(Br)c1O)Oc1c(cc(C)c(O)c1Br)C21OC(=O)c2ccccc21
active: [1]; [8] 98% | [1]; at 50.0 µM 90.7% | [3]; [8] 99% | [3]; at 50.0 µM 92.6% | [4]; [8] 98% | [4]; at 50.0 µM 92.5% | [5]; [8] 99% | [5]; at 50.0 µM 91% | [6]; [7] 77% | [6]; [8] 98% | [6]; at 50.0 µM 90%
inactive: [1]; [7] 52% | [3]; [7] 55% | [4]; [7] 36% | [5]; [7] 52%

COc1ccc2cc(C(C)=O)c3ccccc3c2c1
active: [1]; [8] 93% | [1]; at 50.0 µM 94.2% | [2]; [8] 95% | [2]; at 50.0 µM 86.5% | [4]; [8] 77% | [5]; [8] 94% | [6]; [8] 95% | [6]; at 50.0 µM 97%
inactive: [1]; [7] 11% | [2]; [7] -34% | [4]; [7] -2% | [4]; at 50.0 µM -8.2% | [5]; [7] -68% | [5]; at 50.0 µM 2.7% | [6]; [7] 2%

CCCCCCCCCCCCCCCC(=O)NCC[N+](C)(C)C
active: [1]; [8] 99% | [1]; at 50.0 µM 99.5% | [2]; [8] 100% | [2]; at 50.0 µM 99.7% | [4]; [8] 99% | [4]; at 50.0 µM 99.2% | [5]; [8] 100% | [5]; at 50.0 µM 99.5% | [6]; [8] 99% | [6]; at 50.0 µM 99.6%
inactive: [1]; [7] 33% | [2]; [7] 52% | [4]; [7] 10% | [5]; [7] 58% | [6]; [7] 36%

CCC(C)C(NC(=O)CN)C(=O)O (centres undefined) (H-Gly-[ξI]-OH)
inactive: [1]; at 50.0 µM 6.95% [middle of 4 runs] | [2]; at 50.0 µM -3% [middle of 4 runs] | [6]; at 50.0 µM -17.8% [middle of 4 runs]

COC(=O)C1C(O)C(C)C(O)C(C)C=C(C)C2=C3C(=C(C)C(=O)c4c(O)c(c(C)c(OC(C)=O)c43)NC(=O)C(C)=C/C=C\C(C)C(O)C(C)C1O)OCO2 (centres undefined)
inactive: [2]; [7] -14% | [2]; [8] -42% | [2]; at 50.0 µM 22.1% and -8.55% | [3]; [7] -11% | [4]; [7] -10% | [4]; [8] 10% | [4]; at 50.0 µM 28.6% and 3% | [5]; [7] -31% | [5]; [8] -27% | [5]; at 50.0 µM 37.9% and 8.2% | [6]; [7] -36% | [6]; [8] -3% | [6]; at 50.0 µM 17.6% and 8.65%
90.2% (active) and -9.2% (inactive): [3]; at 50.0 µM
active: [3]; [8] 89%

Nc1nc(-c2ccccn2)cc2ccccc12
active: [3]; [8] 77% | [6]; [8] 85%
inactive: [1]; [7] 5% | [1]; [8] 63% | [1]; at 50.0 µM -2.25% | [3]; [7] 22% | [3]; at 50.0 µM 4.35% | [4]; [7] 21% | [4]; [8] 62% | [4]; at 50.0 µM 4.4% | [5]; [7] 1% | [5]; [8] 61% | [5]; at 50.0 µM 7.35% | [6]; [7] 29% | [6]; at 50.0 µM 11.1%

— PubChem BioAssay (NCI)
